According to PubChem BioAssay (NCI):
Values joined by “and” are separate entries in the source; they are usually repeats but may differ in a detail not shown here. Equal entries are not always repeated. About 83,000 compounds went through this panel and 20% of them were active in at least one assay; those are over-represented in the sample as a whole.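 Results are percent growth after 48 hours of single-concentration exposure. 100 means growth as in untreated cells, lower positive values show inhibition; negative values down to -100 show cell death.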 Values without a mark were called inactive. Active and inactive are the calls of the source. How the source made its calls: active means growth percent below 10; inactive means the rest.

Each compound was assayed on MDA-MB-468 breast (assay: NCI-60 one-dose screen, 48 h (100 = growth as untreated, 0 = no growth, -100 = all killed)). Settings: 10 µM unless noted.
`CN(C)C(=S)SSC(=S)N(C)C` was tested, and the growth was 96.6% and 108%. Compound `COC(=O)[C@@H](C)C[C@H](Cc1ccccc1)NC(=O)c1csc([C@@H](C[C@H](C(C)C)N(C)C(=O)[C@H](C)NC(=O)[C@H]2CCCCN2C)OC(C)=O)n1` has a growth of 10.1%. In the case of `c1ccc(-c2ccc3ccccc3[o+]2)cc1`, the growth is reported as 94%. In the case of `Cn1cc(-c2csc(-c3cn(CCN4CCOCC4)c4ccccc34)n2)c2cccnc21`, the growth is reported as 63.3%. In the case of `COc1ccc(N(CC(=O)NCCC[Te]c2ccccc2)C(=O)CCSC2=C(C)C(=O)c3ccccc3C2=O)cc1`, the growth is reported as -58.1% (active). In the case of `CC(C)(C)OOC(=O)/C=C\C(=O)OOC(C)(C)C`, the growth is reported as 108%. Compound `COC12CC3C4=CCOC5CC(=O)N6c7ccccc7C1(CCN2C4)C6C53` (stereo not given) has a growth of 102%. `O=[N+]([O-])c1ccc(OCc2ccc(S(=O)(=O)F)c(Cl)c2)c(Cl)c1` gave a growth of 121%. With `CCCCn1c(=O)c(C(=O)NCc2ccccc2Cl)c(O)c2ccccc21` the growth was 70.6%. For `O=[N+]([O-])c1ccc(N2CCOCC2)c2c1no[n+]2[O-]`, the growth was 2.62% (active). In the case of `CC1=C2C(=O)[C@](C)(CO)C=C2C(=O)[C@](C)(O)C12CC2`, the growth is reported as -69.8% (active). Work on `N#CC(C#N)=Cc1ccc2ccccc2c1` yielded a growth of 105%. `CCOP(=O)(OCC)C(O)c1ccccc1Cl` (stereo not given) showed a growth of 103%. `CC(=O)O[C@@H]1C2=C(C)C3(CC3)[C@@](C)(O)C(=O)C2=C[C@@]1(C)CO` was tested, and the growth was -54% (active). With `CC(C)(C)N1CC1C#N` (stereo not given) the growth was 97%.
